Data from PubChem BioAssay (NCATS).
Results filed as inconclusive are left out. Where a call stands in place of a potency, no number is given. Active and inactive are the calls of the source. Unless noted, the call rests on the fitted dose curve; in most records, active means well fitted curve in the direction sought with a large enough effect; inconclusive means small, poorly fitted or top-dose-only effect, or another doubt; inactive means no such curve, though single readings can be large; an effect the other way counts as inactive or inconclusive.

Experiments:
[1] = qHTS for differential inhibitors of proliferation of Plasmodium falciparum line 7G8 (AID 1815); conditions: Plasmodium falciparum 7G8 proliferation inhibition; series mostly up to 28.7 µM;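 further: parasite growth measured after three days of incubation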; further: potency means the concentration at half of the fitted maximal effect
[2] = qHTS for differential inhibitors of proliferation of Plasmodium falciparum line GB4 (AID 1816); conditions: Potency: Plasmodium falciparum GB4 proliferation inhibition; series mostly up to 28.7 µM;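 further: parasite growth measured after 72 h incubation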; further: potency means the concentration at half of the fitted maximal effect
[3] = qHTS for differential inhibitors of proliferation of Plasmodium falciparum line 3D7 (AID 1876); further: potency means the concentration at half of the fitted maximal effect; conditions: P. falciparum 3D7 proliferation inhibition; series mostly up to 28.7 µM
[4] = qHTS for differential inhibitors of proliferation of Plasmodium falciparum line D10 (AID 1877); conditions: series mostly up to 28.7 µM;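 further: parasites grown with compound for 72 h before DNA staining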; further: potency means the concentration at half of the fitted maximal effect
[5] = qHTS for differential inhibitors of proliferation of Plasmodium falciparum line Dd2 (AID 1882); conditions: Potency: Plasmodium falciparum Dd2 proliferation inhibition; series mostly up to 28.7 µM; further: nearly all actives have a fitted effect of over 65% in size; further: potency means the concentration at half of the fitted maximal effect
Method in brief: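 SYBR Green DNA fluorescence (ex 485, em 535 nm) after overnight lysis quantifies parasite growth; compound exposure lasted 72 h at 37 C on infected red cells at 2.5% hematocrit, 0.3% parasitemia (final). Artemisinin 0.29 uM and vehicle wells define normalization.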

[6] = qHTS for differential inhibitors of proliferation of Plasmodium falciparum line W2 (AID 1883); conditions: Potency: Plasmodium falciparum W2 proliferation inhibition; series mostly up to 28.7 µM;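 further: parasites grown with compound for 72 h before lysis and staining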; further: potency means the concentration at half of the fitted maximal effect
[7] = qHTS for differential inhibitors of proliferation of Plasmodium falciparum line HB3 (AID 1886); conditions: Potency: Plasmodium falciparum HB3 proliferation inhibition; series mostly up to 28.7 µM;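 further: parasites grown with compound for 72 h before SYBR Green readout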; further: potency means the concentration at half of the fitted maximal effect
[8] = target: Ferritin light chain (Equus caballus) (UniProt P02791); assay: qHTS Validation Assay for Identification of Novel General Anesthetics (AID 2323); conditions: horse apoferritin, anesthetic-site fluorescent probe displacement; series mostly up to 76.9 µM
Sequence of Ferritin light chain (Equus caballus) (P02791 2-175 limits assumed): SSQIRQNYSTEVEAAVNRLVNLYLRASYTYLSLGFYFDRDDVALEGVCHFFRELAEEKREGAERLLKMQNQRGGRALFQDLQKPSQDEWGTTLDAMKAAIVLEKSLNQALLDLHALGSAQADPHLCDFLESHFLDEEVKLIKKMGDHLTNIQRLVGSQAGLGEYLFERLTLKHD
Method in brief: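 Horse-spleen apoferritin (10 uM) in PBS with 50% saturated 1-aminoanthracene; compounds pin-transferred, 10 min at room temperature. Fluorescence read at 380/535 nm, normalized to free 1-AMA and 1-AMA/apoferritin values; four-parameter Hill fit.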

[9] = qHTS Assay for Modulators of Human Peripheral Myelin Protein 22 (PMP22) Expression/Activity (AID 1967; active means well fitted curve in the direction sought with a large enough effect in the signal ratio; the % refers to the signal ratio); conditions: Cell-based PMP22 reporter, dual-color luciferase ratio, mouse Pmp22 promoter in mouse Schwann cells; series mostly up to 115 µM
Method in brief: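 Mouse MSC80 Schwann cells carrying Pmp22 promoter–green click beetle luciferase plus EF-alpha–red luciferase control, dosed 24 h at 37 °C. Dual-filter luminescence, overlap-corrected; %Activity from green/red ratio normalised to untreated cells, concentration-response curves fitted.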

SMILES	Potency [1]	Potency [2]	Potency [3]	Potency [4]	Potency [5]	Potency [6]	Potency [7]	outcome [8]	outcome [9]
O=C(O)c1cc[c]([Hg][Cl])cc1	3.16 µM (active)	2.51 µM (active)	2.24 µM (active)	1.12 µM (active)	11.2 µM (active)	1.41 µM (active)	5.01 µM (active)	inactive	–
CCCN(CCC)[C@@H]1CCc2cccc(O)c2C1	3.55 µM (active)	3.16 µM (active)	10 µM (active)	10 µM (active)	8.91 µM (active)	2.51 µM (active)	10 µM (active)	inactive	–
CN1C2CCC1CC(OC(c1ccccc1)c1ccc(Cl)cc1)C2 (configuration not stated)	2.24 µM (active)	2.24 µM (active)	2.24 µM (active)	7.94 µM (active)	8.91 µM (active)	1.12 µM (active)	2.24 µM (active)	inactive	–
NCC(CP(=O)(O)O)c1ccc(Cl)cc1 (configuration not stated)	inactive	inactive	inactive	inactive	inactive	inactive	inactive	inactive	–
COc1ccc(OC)c(C(O)C(C)N)c1 (configuration not stated)	inactive	inactive	inactive	inactive	inactive	–	inactive	inactive	–
COc1ccc(CNC(=O)/C=C/c2ccc3[nH]cc(CCN(C)C)c3c2)cc1	11.2 µM (active)	11.2 µM (active)	8.91 µM (active)	11.2 µM (active)	–	8.91 µM (active)	10 µM (active)	inactive	–
NCCc1ccc(S(=O)(=O)F)cc1	inactive	inactive	inactive	inactive	inactive	–	inactive	inactive	inactive
CCCN(CCC)CCc1c[nH]c2ccc(C(N)=O)cc12	inactive	inactive	inactive	inactive	inactive	–	inactive	inactive	–
NC(N)=NOCC[C@H](N)C(=O)O	inactive	inactive	inactive	inactive	inactive	–	inactive	inactive	–
CCCn1c(C)c(C(=O)c2ccc3ccccc3c2)c2ccccc21	7.94 µM (active)	10 µM (active)	10 µM (active)	14.1 µM (active)	inactive	10 µM (active)	12.6 µM (active)	inactive	–
CCOC(=O)c1ncn2c1[C@@H]1CCCN1C(=O)c1cc(OC)ccc1-2	7.94 µM (active)	inactive	inactive	inactive	inactive	–	inactive	inactive	–
C[C@]12Cc3cn4c(nc3C=C1CCC1C2CC[C@@]2(C)[C@H]1CC[C@@]2(O)C#N)nc1ccccc14 (some centres not stated)	1.26 µM (active)	3.16 µM (active)	2.82 µM (active)	5.01 µM (active)	3.55 µM (active)	2.82 µM (active)	5.62 µM (active)	inactive	–
O=S1(=O)N(CCN2CC=C(c3c[nH]c4cc(F)ccc34)CC2)c2cccc3c2N1CCC3	1.41 µM (active)	1.41 µM (active)	0.501 µM (active)	1.26 µM (active)	2 µM (active)	1 µM (active)	1.26 µM (active)	inactive	–
C=CCN1CCC23c4c5ccc(O)c4O[C@H]2C(=O)CC[C@@]3(O)C1C5 (some centres not stated)	inactive	inactive	inactive	inactive	inactive	–	inactive	inactive	–
Oc1ccc2c3c1O[C@H]1c4[nH]c5ccccc5c4C[C@@]4(O)C(C2)N(CC2CC2)CCC314 (some centres not stated)	8.91 µM (active)	8.91 µM (active)	10 µM (active)	12.6 µM (active)	8.91 µM (active)	6.31 µM (active)	–	inactive	–
N[C@@H](CCl)C(=O)O	inactive	inactive	inactive	inactive	inactive	–	inactive	inactive	–
CCCN1CCCC2Cc3[nH]ncc3CC21 (configuration not stated)	inactive	inactive	inactive	inactive	inactive	–	inactive	inactive	inactive
CP(=O)(O)C1=CCNCC1	inactive	inactive	inactive	inactive	inactive	inactive	inactive	inactive	–
C[Se]C[C@H](N)C(=O)O	inactive	inactive	inactive	inactive	inactive	inactive	inactive	inactive	–
NCCc1c[nH]c2ccc(C(N)=O)cc12	inactive	inactive	inactive	inactive	inactive	–	inactive	inactive	inactive
CC(N)[C@H](O)c1ccc(O)c(O)c1 (some centres not stated)	inactive	inactive	inactive	inactive	inactive	–	inactive	inactive	inactive
CCn1cnc2c(Nc3cccc(Cl)c3)nc(N[C@@H]3CCCC[C@@H]3N)nc21	3.16 µM (active)	3.98 µM (active)	2.82 µM (active)	7.94 µM (active)	11.2 µM (active)	2.82 µM (active)	8.91 µM (active)	inactive	–
c1ccc2c(c1)[I+]c1ccccc1-2	0.1 µM (active)	0.0708 µM (active)	0.0708 µM (active)	0.141 µM (active)	1 µM (active)	0.1 µM (active)	0.0562 µM (active)	inactive	–
CC1(C(=O)O)C2CCC(O2)C1(C)C(=O)O (configuration not stated)	3.55 µM (active)	3.16 µM (active)	2.24 µM (active)	1.58 µM (active)	5.01 µM (active)	1.12 µM (active)	2.24 µM (active)	inactive	–
NC(Cc1cc(O)c(O)cc1O)C(=O)O (configuration not stated)	–	inactive	inactive	inactive	inactive	inactive	inactive	–	–

SMILES	Potency [1]	Potency [2]	Potency [3]	Potency [4]	Potency [5]	Potency [6]	Potency [7]	outcome [8]	outcome [9]
CC(N)Cc1c[nH]c2ccc(OCc3cccs3)cc12 (configuration not stated)	7.94 µM (active)	7.94 µM (active)	10 µM (active)	–	–	7.94 µM (active)	11.2 µM (active)	inactive	–
COc1ccc2c(c1OC)C(=O)OC2C1c2cc3c(cc2CCN1C)OCO3 (configuration not stated)	inactive	–	inactive	inactive	inactive	–	inactive	inactive	–
C[C@H](N)CN1CCc2ccc(Br)cc21	8.91 µM (active)	1.26 µM (active)	8.91 µM (active)	–	8.91 µM (active)	2.24 µM (active)	11.2 µM (active)	inactive	–
C[N+](C)(C)CC#CCN1CCCC1=O	–	inactive	inactive	inactive	inactive	–	inactive	inactive	–
O=C1CC[C@@]2(O)C3Cc4ccc(O)c5c4C2(CCN3CC2CC2)[C@H]1O5 (some centres not stated)	inactive	inactive	–	–	inactive	10 µM (active)	–	inactive	inactive
C[N+]1(C)CCC(OC(=O)C(c2ccccc2)c2ccccc2)CC1	8.91 µM (active)	12.6 µM (active)	3.16 µM (active)	7.08 µM (active)	–	3.98 µM (active)	7.94 µM (active)	inactive	–
CCCn1c(=O)c2[nH]c(C3CCCC3)nc2n(CCCOC(=O)c2ccc(S(=O)(=O)F)cc2)c1=O	12.6 µM (active)	–	–	inactive	–	11.2 µM (active)	–	–	–
C[N+]1(C)CCN(c2ccccc2)CC1	inactive	inactive	–	inactive	inactive	–	inactive	inactive	–
CN1CCc2cccc(Cl)c2CC1	inactive	–	inactive	inactive	inactive	–	inactive	inactive	inactive
NC(Cc1ccc(N(CCCl)CCCl)cc1)C(=O)O (configuration not stated)	10 µM (active)	11.2 µM (active)	10 µM (active)	12.6 µM (active)	–	10 µM (active)	12.6 µM (active)	inactive	–
CN(N=O)c1cc(O)ccc1O	inactive	–	inactive	inactive	inactive	inactive	inactive	inactive	–
CC(Cc1ccc(OCC(=O)O)cc1)NCC(O)c1cccc(Cl)c1 (configuration not stated)	–	inactive	inactive	inactive	inactive	inactive	inactive	inactive	inactive
N#CC(C#N)=Cc1cc(O)c(O)c(O)c1	6.31 µM (active)	10 µM (active)	12.6 µM (active)	12.6 µM (active)	–	7.94 µM (active)	11.2 µM (active)	inactive	–
O=[N+]([O-])c1ccc2nc(N3CCNCC3)ccc2c1	8.91 µM (active)	12.6 µM (active)	10 µM (active)	12.6 µM (active)	–	7.94 µM (active)	12.6 µM (active)	inactive	–
CNC(=O)OCC[N+](C)(C)C	inactive	inactive	inactive	–	inactive	inactive	inactive	inactive	–
CC12NC(Cc3ccccc31)c1ccccc12 (configuration not stated)	–	5.01 µM (active)	inactive	inactive	7.94 µM (active)	4.47 µM (active)	inactive	inactive	inactive
COc1ccc2[nH]c3c(c2c1)CCNC3	inactive	–	inactive	inactive	inactive	–	inactive	inactive	–
COc1ccc2c(c1)C13CCCCC1C(C2)N(C)CC3 (configuration not stated)	3.16 µM (active)	–	–	inactive	–	0.891 µM (active)	–	inactive	–
NC(N)=Nc1ccc2[nH]c3c(c2c1)C[C@@]1(O)[C@H]2Cc4ccc(O)c5c4[C@@]1(CCN2CC1CC1)[C@H]3O5	inactive	–	inactive	–	inactive	–	inactive	–	–
Nc1ccc(CCN2CCN(c3cccc(C(F)(F)F)c3)CC2)cc1	7.94 µM (active)	–	inactive	–	inactive	10 µM (active)	inactive	inactive	–
NC(=O)c1cc(N2CC2)c([N+](=O)[O-])cc1[N+](=O)[O-]	inactive	–	inactive	inactive	inactive	–	inactive	inactive	–
CCCN(CCC)CCc1ccc(O)c(O)c1	12.6 µM (active)	10 µM (active)	–	14.1 µM (active)	–	10 µM (active)	11.2 µM (active)	inactive	–
CN1C2CCC1CC(OC(c1ccccc1)c1ccccc1N)C2 (configuration not stated)	8.91 µM (active)	5.62 µM (active)	11.2 µM (active)	–	–	2.51 µM (active)	10 µM (active)	inactive	–
CCCN(CCC)C1Cc2cc(OC)c(OC)cc2C1	inactive	–	inactive	inactive	inactive	inactive	inactive	inactive	inactive
c1ccc2cc(CC3=NCCN3)ccc2c1	–	10 µM (active)	inactive	inactive	inactive	12.6 µM (active)	inactive	inactive	inactive
